From PubChem BioAssay
Where “and” joins values, the source holds several entries; their conditions need not be identical. Equal entries are not always repeated. Where a structure was tested more than once in an assay, its records may differ in their call. Calls of active or inactive are those of the source.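 How the source made its calls, unless noted: active means mean z-score across replicates of 1.96 or higher in either the MELAS or the Rieske mutant cell line; inactive means the rest.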

test: viability loss with induced miR-34 in A549 – imaging, A549 dox-inducible miR-34, nuclei and caspase counts, primary screen (AID 1347080); details: A549 miR-34 inducible, Hoechst nuclei count, 48 h; measured here: total cells without miR-34 induction

Row | SMILES | cell count
1 | C=C[C@@]1(C)CC(=O)[C@]2(O)[C@@]3(C)[C@@H](O)CCC(C)(C)[C@@H]3[C@H](O)[C@H](OC(C)=O)[C@@]2(C)O1 | 10400
2 | CC(C)NC[C@@H](O)COc1cccc2ccccc12 | 8520
3 | C#C[C@]1(O)CC[C@H]2[C@@H]3CCc4cc(OC)ccc4[C@H]3CC[C@@]21C | 10400
4 | Cc1onc(-c2ccccc2)c1C(=O)N[C@@H]1C(=O)N2[C@@H]1SC(C)(C)[C@@H]2C(=O)O | 11300

test: blockers of cellular phospholipid synthesis – cell-based, LOPAC library, screen 4, primary screen (AID 1347384; call rule not given here); details: animal cells, phospholipid biosynthesis inhibition screen; at 10 µM

Row | SMILES | outcome
5 | NC(=O)c1ncn([C@@H]2O[C@H](CO)[C@@H](O)[C@H]2O)c1O | inactive
6 | C#CCN(C)Cc1ccccc1 | inactive
7 | CNC[C@H](O)c1ccc(O)c(O)c1 | inactive
8 | CN1CCN(CC(=O)N2c3ccccc3C(=O)Nc3cccnc32)CC1 | inactive
9 | COCCc1ccc(OCC(O)CNC(C)C)cc1 (stereo not drawn) | inactive
10 | CC(=O)O[C@]1(C(C)=O)CC[C@H]2[C@@H]3C=C(Cl)C4=CC(=O)[C@@H]5C[C@@H]5[C@]4(C)[C@H]3CC[C@@]21C | inactive
11 | CCCCNc1ccc(C(=O)OCCN(C)C)cc1 | inactive
12 | CCCCC1C(=O)N(c2ccccc2)N(c2ccccc2)C1=O | inactive
13 | COC(=O)[C@@H]1[C@H]2C[C@H]3c4[nH]c5ccccc5c4CCN3C[C@@H]2CC[C@@H]1O | inactive
14 | O=C1NCC2(CCN(CCc3ccccc3)CC2)O1 | inactive
15 | CN(C)CCC(c1ccccc1)c1ccccn1 (stereo not drawn) | inactive
16 | C[N+](C)(C)CCOC(N)=O | inactive
17 | CNC1(C)C2CCC(C2)C1(C)C (stereo not drawn) | inactive
18 | NC[C@H](O)c1ccc(O)c(O)c1 | inactive
19 | CN(C)C(=O)Oc1cccc([N+](C)(C)C)c1 | inactive
20 | NC(N)=N/N=C/c1c(Cl)cccc1Cl | inactive

test: MELAS cybrid and Rieske KO viability enhancers – cell-based, MELAS cybrids, Rieske KO mouse fibroblasts, CellTiter-Glo, primary screen (AID 1508586); details: MELAS cybrid survival, low glucose, CellTiter-Glo 48 h; stronger effect = higher value;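 further: z relative to plate mean and SD of compound and empty wells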

Row | SMILES | z-score
21 | CCN1CCN(C(=O)N[C@@H](C(=O)N[C@@H]2C(=O)N3C(C(=O)O)=C(CSc4nnnn4C)CS[C@H]23)c2ccc(O)cc2)C(=O)C1=O | -0.583 (inactive) and -0.0634 (inactive)
22 | C#CCN(C)Cc1ccccc1 | -0.298 (inactive) and 0.205 (inactive)
23 | CC(C)(C)NC(=O)[C@H]1CC[C@H]2[C@@H]3CC[C@H]4NC(=O)C=C[C@]4(C)[C@H]3CC[C@]12C | 0.136 (inactive) and 0.187 (inactive)
24 | CC(=O)O[C@H]1C[C@@H]2CC[C@@H]3[C@H](CC[C@@]4(C)[C@H]3C[C@H]([N+]3(C)CCCCC3)[C@@H]4OC(C)=O)[C@@]2(C)C[C@@H]1N1CCCCC1 | 0.144 (inactive) and 0.341 (inactive)
25 | Nc1ccc(S(N)(=O)=O)cc1 | -0.359 (inactive) and -1 (inactive)
26 | O=C1C(=O)c2ccccc2C(O)=C1C1CCC(c2ccc(Cl)cc2)CC1 (stereo not drawn) | -0.28 (inactive) and 0.215 (inactive) and 0.186 (inactive)
27 | C[C@@](Cc1ccc(O)c(O)c1)(NN)C(=O)O | -0.318 (inactive) and -0.0378 (inactive) and 0.282 (inactive)
28 | C#C[C@]1(O)CC[C@H]2[C@@H]3CCc4cc(O)ccc4[C@H]3CC[C@@]21C | 1.16 (inactive)
29 | CN1CCN(CC(=O)N2c3ccccc3C(=O)Nc3cccnc32)CC1 | 0.149 (inactive) and -0.644 (inactive)
30 | COCCc1ccc(OCC(O)CNC(C)C)cc1 (stereo not drawn) | -0.374 (inactive) and 0.559 (inactive) and -0.0156 (inactive)
31 | CO[C@@]12[C@H](COC(N)=O)C3=C(C(=O)C(C)=C(N)C3=O)N1C[C@@H]1N[C@@H]12 | -0.241 (inactive)
32 | CC(=O)O[C@]1(C(C)=O)CC[C@H]2[C@@H]3C=C(Cl)C4=CC(=O)[C@@H]5C[C@@H]5[C@]4(C)[C@H]3CC[C@@]21C | -0.4 (inactive)
33 | CCC(=O)O[C@]1(C(=O)SCF)[C@H](C)C[C@H]2[C@@H]3C[C@H](F)C4=CC(=O)C=C[C@]4(C)[C@@]3(F)[C@@H](O)C[C@@]21C | 0.444 (inactive)
34 | CCCCNc1ccc(C(=O)OCCN(C)C)cc1 | -0.338 (inactive) and -0.454 (inactive)
35 | O=c1[nH]c(=O)n([C@H]2C[C@H](O)[C@@H](CO)O2)cc1F | -1.41 (inactive) and 0.996 (inactive)
36 | CCCCC1C(=O)N(c2ccccc2)N(c2ccccc2)C1=O | 0.0284 (inactive) and -1.01 (inactive) and 0.0538 (inactive)
37 | COC(=O)[C@@H]1[C@H]2C[C@H]3c4[nH]c5ccccc5c4CCN3C[C@@H]2CC[C@@H]1O | 0.194 (inactive) and -0.872 (inactive)

Row | SMILES | z-score
38 | O=C1NCC2(CCN(CCc3ccccc3)CC2)O1 | -0.249 (inactive) and 0.534 (inactive)
39 | CN(C)CCC(c1ccccc1)c1ccccn1 (stereo not drawn) | 0.589 (inactive) and -0.102 (inactive) and 0.319 (inactive)
40 | CC1(C)O[C@@H]2C[C@H]3[C@@H]4C[C@H](F)C5=CC(=O)C=C[C@]5(C)[C@@]4(F)[C@@H](O)C[C@]3(C)[C@]2(C(=O)CO)O1 | 0.713 (inactive) and 0.472 (inactive)
41 | CCOC(=O)O[C@]1(C(=O)OCCl)CC[C@H]2[C@@H]3CCC4=CC(=O)C=C[C@]4(C)[C@H]3[C@@H](O)C[C@@]21C | 0.475 (inactive)
42 | Nc1ccc(N=Nc2ccccc2)c(N)n1 | 3.05 (active) and 0.049 (inactive) and 2.48 (active)
43 | C#C[C@]1(O)CC[C@H]2[C@@H]3CCc4cc(OC)ccc4[C@H]3CC[C@@]21C | 1.7 (inactive)
44 | O=C(CCCN1CCN(c2ccccn2)CC1)c1ccc(F)cc1 | -0.275 (inactive) and -0.83 (inactive) and 0.232 (inactive)
45 | C[N+](C)(C)CCOC(N)=O | -0.544 (inactive) and -0.486 (inactive)
46 | CCO/C([O-])=N/c1c[n+](N2CCOCC2)no1 | 0.408 (inactive) and -0.37 (inactive)
47 | CNC1(C)C2CCC(C2)C1(C)C (stereo not drawn) | -0.287 (inactive) and -0.243 (inactive)
48 | CC(=O)Oc1ccc(C(c2ccc(OC(C)=O)cc2)c2ccccn2)cc1 | -0.393 (inactive) and -0.251 (inactive) and -0.144 (inactive)
49 | COc1ccccc1OCC(O)CO (stereo not drawn) | -0.233 (inactive) and 0.795 (inactive) and 1.3e-05 (inactive)
50 | NC[C@H](O)c1ccc(O)c(O)c1 | -0.303 (inactive) and 0.0574 (inactive) and -0.946 (inactive)
51 | CN(C)C(=O)Oc1cccc([N+](C)(C)C)c1 | 0.498 (inactive) and -0.72 (inactive)
52 | NC(N)=N/N=C/c1c(Cl)cccc1Cl | -0.136 (inactive) and 1.02 (inactive)
53 | Cc1onc(-c2ccccc2)c1C(=O)N[C@@H]1C(=O)N2[C@@H]1SC(C)(C)[C@@H]2C(=O)O | 0.677 (inactive) and 0.0608 (inactive)
